Reference: the supplement of paper PMC11732987, “Enantioselective OTUD7B fragment discovery through chemoproteomics screening and high-throughput optimisation” (Communications Chemistry, 2025)
A number with no mark means an inactive call.

Tests used:
Test in all cases: log2 ratio of Biotin-Ahx-Ub-VS probe labelling (fragment/DMSO); higher = less target engagement (more negative = stronger competition), active = hit call of the paper (q ≤ 0.05, log2 ratio ≤ -1)
Details in all cases: compound concentration: 200 uM; treatment time: 3 h
[1] = biological target: UniProt O00507
UniProt O00507, sequence (O00507 whole entry, the tested form may be a part): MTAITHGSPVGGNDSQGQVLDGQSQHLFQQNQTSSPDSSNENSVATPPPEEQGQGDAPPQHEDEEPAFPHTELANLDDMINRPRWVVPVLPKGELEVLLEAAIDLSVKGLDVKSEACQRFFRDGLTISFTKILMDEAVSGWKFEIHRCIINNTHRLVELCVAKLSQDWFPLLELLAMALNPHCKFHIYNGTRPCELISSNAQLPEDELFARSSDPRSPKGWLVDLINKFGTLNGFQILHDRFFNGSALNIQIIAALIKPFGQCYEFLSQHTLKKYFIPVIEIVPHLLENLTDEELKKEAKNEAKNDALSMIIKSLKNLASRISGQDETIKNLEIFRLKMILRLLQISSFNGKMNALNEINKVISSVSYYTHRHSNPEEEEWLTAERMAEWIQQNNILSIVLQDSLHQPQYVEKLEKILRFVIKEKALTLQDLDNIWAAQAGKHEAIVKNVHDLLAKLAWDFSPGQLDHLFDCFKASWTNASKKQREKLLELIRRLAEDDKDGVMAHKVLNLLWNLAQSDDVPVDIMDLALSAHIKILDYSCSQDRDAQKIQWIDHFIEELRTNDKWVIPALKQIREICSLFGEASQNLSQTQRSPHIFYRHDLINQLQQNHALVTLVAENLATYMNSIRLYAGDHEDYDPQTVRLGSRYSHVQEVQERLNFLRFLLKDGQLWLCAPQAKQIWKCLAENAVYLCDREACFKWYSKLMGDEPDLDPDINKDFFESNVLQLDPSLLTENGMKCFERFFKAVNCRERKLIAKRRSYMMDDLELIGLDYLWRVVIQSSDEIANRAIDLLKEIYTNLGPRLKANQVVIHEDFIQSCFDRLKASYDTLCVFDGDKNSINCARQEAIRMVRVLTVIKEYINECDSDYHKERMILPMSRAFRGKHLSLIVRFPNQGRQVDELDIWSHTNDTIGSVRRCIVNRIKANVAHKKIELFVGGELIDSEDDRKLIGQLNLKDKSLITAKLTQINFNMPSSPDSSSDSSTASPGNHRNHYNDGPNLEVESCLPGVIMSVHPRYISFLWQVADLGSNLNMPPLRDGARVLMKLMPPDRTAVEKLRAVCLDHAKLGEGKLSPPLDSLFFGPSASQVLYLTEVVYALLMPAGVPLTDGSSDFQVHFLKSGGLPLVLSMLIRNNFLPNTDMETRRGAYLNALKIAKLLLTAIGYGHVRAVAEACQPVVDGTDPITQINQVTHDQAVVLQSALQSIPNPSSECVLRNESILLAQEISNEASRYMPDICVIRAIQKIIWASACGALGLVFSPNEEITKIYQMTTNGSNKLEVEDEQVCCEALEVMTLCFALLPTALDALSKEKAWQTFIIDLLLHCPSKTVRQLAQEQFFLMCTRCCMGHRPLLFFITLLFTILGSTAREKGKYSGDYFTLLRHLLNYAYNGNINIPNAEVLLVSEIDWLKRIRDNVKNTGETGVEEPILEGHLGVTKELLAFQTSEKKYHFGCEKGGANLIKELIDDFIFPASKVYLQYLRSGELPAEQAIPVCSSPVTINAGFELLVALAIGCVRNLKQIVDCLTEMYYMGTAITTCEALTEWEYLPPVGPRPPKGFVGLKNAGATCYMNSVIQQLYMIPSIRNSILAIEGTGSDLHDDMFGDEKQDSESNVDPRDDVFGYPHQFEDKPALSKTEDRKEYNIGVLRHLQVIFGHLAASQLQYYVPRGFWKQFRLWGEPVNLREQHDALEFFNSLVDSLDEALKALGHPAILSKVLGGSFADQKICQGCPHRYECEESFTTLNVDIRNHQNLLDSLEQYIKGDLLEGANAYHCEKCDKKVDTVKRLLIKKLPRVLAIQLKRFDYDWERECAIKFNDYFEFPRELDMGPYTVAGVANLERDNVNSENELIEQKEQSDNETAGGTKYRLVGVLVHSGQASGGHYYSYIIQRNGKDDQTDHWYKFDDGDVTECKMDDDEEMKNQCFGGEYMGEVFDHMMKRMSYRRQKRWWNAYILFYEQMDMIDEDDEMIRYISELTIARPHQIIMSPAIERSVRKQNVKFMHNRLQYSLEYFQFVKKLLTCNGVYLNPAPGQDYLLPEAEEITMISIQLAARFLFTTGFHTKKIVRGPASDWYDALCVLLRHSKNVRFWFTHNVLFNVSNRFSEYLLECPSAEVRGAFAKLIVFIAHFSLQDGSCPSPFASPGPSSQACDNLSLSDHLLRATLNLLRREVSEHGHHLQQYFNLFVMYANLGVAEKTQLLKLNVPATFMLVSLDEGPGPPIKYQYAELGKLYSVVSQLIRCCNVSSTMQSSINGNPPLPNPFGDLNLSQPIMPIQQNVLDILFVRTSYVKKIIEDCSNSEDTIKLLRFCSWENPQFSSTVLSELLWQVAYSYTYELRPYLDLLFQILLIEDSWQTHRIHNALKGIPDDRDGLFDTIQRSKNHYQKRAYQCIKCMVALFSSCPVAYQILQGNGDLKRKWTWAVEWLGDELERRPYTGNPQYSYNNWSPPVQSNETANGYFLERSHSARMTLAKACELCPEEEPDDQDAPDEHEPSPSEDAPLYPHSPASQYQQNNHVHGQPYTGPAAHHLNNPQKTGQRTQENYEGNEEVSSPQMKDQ
Summary of the method: (§1)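 Average log2 ratios of fragment over vehicle were obtained by unpaired t-test from global-median-normalised Spectronaut label-free quantities. Proteins with ≥2 unique peptides were included. HEK293T lysate (495 µg per sample) was treated in triplicate with fragment at 200 µM or vehicle for 3 h, then with Biotin-Ahx-Ub-VS at 0.5 µM final for 1 h, and labelled DUBs were NeutrAvidin-enriched and run by diaPASEF LC-MS/MS.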

[2] = biological target: UniProt P51784
UniProt P51784, sequence (P51784 whole entry): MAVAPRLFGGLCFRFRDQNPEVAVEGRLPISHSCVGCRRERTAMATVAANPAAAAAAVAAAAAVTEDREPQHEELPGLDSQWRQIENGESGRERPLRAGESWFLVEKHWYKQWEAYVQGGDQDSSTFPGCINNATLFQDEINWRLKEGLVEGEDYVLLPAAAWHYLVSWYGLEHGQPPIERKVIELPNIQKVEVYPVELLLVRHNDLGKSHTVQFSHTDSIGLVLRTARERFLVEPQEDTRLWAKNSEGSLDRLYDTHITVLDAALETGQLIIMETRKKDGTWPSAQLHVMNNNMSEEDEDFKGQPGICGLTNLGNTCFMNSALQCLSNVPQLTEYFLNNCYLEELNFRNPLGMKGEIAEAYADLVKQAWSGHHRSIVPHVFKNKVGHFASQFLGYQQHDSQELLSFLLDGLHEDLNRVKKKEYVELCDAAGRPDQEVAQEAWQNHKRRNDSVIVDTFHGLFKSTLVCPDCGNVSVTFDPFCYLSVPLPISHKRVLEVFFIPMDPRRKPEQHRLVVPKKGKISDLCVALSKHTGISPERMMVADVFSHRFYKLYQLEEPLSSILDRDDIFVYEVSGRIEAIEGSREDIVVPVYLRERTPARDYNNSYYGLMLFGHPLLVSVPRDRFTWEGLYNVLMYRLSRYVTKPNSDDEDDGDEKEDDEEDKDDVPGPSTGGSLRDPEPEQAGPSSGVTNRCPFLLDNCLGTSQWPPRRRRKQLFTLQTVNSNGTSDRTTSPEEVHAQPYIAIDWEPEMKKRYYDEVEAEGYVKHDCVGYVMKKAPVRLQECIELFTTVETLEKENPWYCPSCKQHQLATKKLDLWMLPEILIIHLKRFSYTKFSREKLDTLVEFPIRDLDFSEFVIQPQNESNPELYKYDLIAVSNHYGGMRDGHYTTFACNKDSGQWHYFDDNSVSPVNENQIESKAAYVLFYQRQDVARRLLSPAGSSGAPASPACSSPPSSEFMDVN
Summary of the method: as §1

[3] = biological target: T1, UniProt Q5T2D3
T1 sequence (whole entry): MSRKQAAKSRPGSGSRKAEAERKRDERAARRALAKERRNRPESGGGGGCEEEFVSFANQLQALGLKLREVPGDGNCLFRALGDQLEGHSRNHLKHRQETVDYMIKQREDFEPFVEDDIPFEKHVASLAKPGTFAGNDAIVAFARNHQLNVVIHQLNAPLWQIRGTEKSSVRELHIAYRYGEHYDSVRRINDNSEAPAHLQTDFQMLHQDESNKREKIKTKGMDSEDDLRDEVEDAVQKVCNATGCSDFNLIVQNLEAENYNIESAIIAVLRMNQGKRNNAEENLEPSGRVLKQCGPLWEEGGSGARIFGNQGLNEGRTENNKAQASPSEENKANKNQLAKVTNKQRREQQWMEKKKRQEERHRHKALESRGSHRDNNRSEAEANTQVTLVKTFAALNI
Summary of the method: as §1

[4] = biological target: T2, UniProt Q8TE49
T2 sequence (whole entry): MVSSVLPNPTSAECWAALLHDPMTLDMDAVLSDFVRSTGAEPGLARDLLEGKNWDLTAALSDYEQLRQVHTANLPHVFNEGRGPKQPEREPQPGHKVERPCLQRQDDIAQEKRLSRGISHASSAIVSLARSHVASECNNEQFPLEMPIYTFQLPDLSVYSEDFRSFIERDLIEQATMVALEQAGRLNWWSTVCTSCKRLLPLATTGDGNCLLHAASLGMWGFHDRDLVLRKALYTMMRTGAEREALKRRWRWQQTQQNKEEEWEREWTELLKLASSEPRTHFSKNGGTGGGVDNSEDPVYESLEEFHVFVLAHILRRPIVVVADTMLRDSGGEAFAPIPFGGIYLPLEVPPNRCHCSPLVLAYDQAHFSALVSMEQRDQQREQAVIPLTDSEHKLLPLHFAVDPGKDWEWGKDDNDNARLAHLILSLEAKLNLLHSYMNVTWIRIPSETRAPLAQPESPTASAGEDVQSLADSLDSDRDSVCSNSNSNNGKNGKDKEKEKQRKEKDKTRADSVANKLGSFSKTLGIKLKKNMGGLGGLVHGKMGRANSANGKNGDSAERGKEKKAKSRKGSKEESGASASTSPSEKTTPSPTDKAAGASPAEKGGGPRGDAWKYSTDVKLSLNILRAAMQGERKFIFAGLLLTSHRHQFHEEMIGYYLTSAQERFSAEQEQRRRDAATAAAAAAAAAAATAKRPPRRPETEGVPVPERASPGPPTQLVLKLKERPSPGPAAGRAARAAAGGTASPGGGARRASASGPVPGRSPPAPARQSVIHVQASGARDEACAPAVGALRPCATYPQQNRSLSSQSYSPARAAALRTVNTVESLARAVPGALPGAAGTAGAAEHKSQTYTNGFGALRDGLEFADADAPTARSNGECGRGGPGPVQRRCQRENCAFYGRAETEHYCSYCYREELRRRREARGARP
Summary of the method: as §1

[5] = biological target: T3, UniProt Q9P2H5
T3 sequence (whole entry): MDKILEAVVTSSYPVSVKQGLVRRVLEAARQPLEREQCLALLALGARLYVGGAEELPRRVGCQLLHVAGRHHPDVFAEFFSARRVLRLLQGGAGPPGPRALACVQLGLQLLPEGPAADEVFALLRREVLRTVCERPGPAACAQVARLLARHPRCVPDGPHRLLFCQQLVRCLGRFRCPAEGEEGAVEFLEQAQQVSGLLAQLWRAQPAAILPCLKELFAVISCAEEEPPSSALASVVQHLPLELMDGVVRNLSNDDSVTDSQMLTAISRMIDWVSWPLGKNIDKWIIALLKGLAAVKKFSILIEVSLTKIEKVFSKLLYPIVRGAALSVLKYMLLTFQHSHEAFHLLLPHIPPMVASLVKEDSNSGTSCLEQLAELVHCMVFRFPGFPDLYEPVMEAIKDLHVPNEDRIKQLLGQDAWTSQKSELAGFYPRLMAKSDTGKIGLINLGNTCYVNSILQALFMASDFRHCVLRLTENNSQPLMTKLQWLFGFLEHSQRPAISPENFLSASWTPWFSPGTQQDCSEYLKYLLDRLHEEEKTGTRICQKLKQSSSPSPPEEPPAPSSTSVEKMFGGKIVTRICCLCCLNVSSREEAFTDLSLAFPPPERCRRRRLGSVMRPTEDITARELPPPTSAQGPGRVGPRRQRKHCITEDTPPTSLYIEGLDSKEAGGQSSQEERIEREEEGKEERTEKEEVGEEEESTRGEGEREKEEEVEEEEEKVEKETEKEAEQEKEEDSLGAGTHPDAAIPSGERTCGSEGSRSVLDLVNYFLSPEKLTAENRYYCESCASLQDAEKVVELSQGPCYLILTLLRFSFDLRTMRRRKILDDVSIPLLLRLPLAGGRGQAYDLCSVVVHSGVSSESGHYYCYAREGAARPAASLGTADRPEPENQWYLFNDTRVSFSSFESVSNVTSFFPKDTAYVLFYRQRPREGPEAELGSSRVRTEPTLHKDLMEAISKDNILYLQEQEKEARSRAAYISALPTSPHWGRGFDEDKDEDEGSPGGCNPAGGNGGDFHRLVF
Summary of the method: as §1

[6] = biological target: T4, UniProt Q9UGI0
T4 sequence (whole entry): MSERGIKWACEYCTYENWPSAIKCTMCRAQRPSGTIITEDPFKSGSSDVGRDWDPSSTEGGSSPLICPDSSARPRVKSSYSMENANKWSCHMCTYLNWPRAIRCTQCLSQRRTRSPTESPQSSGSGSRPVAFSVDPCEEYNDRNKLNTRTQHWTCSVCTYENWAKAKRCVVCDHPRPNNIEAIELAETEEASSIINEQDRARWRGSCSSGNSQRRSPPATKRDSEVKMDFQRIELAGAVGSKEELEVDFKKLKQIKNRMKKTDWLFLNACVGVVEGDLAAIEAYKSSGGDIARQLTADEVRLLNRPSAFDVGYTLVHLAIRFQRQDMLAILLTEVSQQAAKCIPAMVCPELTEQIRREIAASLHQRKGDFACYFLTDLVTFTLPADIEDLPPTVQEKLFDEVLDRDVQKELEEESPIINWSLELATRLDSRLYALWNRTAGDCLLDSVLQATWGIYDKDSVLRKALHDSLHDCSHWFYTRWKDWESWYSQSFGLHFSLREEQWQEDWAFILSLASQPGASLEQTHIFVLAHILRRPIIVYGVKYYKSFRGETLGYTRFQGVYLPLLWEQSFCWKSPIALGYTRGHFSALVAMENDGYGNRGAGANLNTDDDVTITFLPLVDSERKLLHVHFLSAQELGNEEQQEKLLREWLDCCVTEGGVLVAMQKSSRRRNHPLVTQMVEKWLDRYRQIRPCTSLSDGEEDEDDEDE
Summary of the method: as §1

[7] = biological target: T5, YOD1 (UniProt Q5VVQ6)
T5 sequence (whole entry): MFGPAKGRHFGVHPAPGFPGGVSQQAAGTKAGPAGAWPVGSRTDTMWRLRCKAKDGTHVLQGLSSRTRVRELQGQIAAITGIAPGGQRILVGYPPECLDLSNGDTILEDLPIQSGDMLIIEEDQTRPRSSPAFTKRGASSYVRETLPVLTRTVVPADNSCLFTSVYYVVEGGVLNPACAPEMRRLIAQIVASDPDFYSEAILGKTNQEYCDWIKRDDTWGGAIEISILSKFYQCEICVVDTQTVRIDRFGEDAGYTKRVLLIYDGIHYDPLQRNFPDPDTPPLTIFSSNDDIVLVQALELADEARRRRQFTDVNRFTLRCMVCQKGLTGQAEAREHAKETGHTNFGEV
Summary of the method: as §1

Row | Compound | log2 ratio of Biotin-Ahx-Ub-VS probe labelling [1] | log2 ratio of Biotin-Ahx-Ub-VS probe labelling [2] | log2 ratio of Biotin-Ahx-Ub-VS probe labelling [3] | log2 ratio of Biotin-Ahx-Ub-VS probe labelling [4] | log2 ratio of Biotin-Ahx-Ub-VS probe labelling [5] | log2 ratio of Biotin-Ahx-Ub-VS probe labelling [6] | log2 ratio of Biotin-Ahx-Ub-VS probe labelling [7]
1 | O=C(CCl)N1CCc2[nH]c3ccccc3c2C1 | -1.27 (active) | -0.429 | -0.115 | -0.338 | -0.439 | -1.68 (active) | -0.2
2 | CN(C)S(=O)(=O)c1ccccc1CNC(=O)CCl | -0.154 | 0.0361 | -0.255 | -0.178 | -0.0151 | -0.47 | 0.0246
3 | N#Cc1ccccc1N1CCN(C(=O)CCl)CC1 | -0.534 | -0.515 | -0.687 | -1.29 (active) | -0.617 | -2.22 (active) | -0.448
4 | CN(C)C(=O)c1ccc(NC(=O)CCl)cc1 | 0.0581 | -0.0219 | 0.0298 | 0.182 | 0.102 | -0.97 | 0.0572
5 | CS(=O)(=O)c1ccc(CNC(=O)CCl)cc1 | -0.143 | -0.0799 | -0.383 | -0.563 | 0.0147 | -0.189 | -0.172
6 | O=C(CCl)Nc1cc2c(cc1Cl)OCCCO2 | 0.443 | 0.0196 | 0.0208 | -0.506 | -0.0168 | -0.0467 | 0.361
7 | N#Cc1ccc(Cl)cc1NC(=O)CCl | -0.451 | 0.0676 | -0.0728 | -0.577 | 0.0403 | -0.441 | 0.0565
8 | O=C(CCl)N1CCC(C(=O)N2CCCCCC2)CC1 | 0.0804 | 0.0166 | -0.255 | -0.488 | -0.287 | -0.0376 | 0.016
9 | O=C(CCl)N1CCC(S(=O)(=O)c2ccc(F)cc2)CC1 | 0.0377 | -0.0572 | -0.0766 | -0.856 | -0.104 | -0.887 | 0.119
10 | Cc1ncc2c(n1)CCN(C(=O)CCl)C2 | 0.136 | 0.000874 | -0.239 | -0.624 | -0.422 | -0.458 | 0.165
11 | Cl.O=C(CCl)NCc1ccnc(Oc2ccccc2F)c1 | -0.125 | 0.0358 | -0.167 | -0.406 | -0.188 | -0.246 | -0.103
12 | Cl.Cn1nccc1C(NC(=O)CCl)c1ccccc1 (centres undefined) | 0.249 | -0.121 | -0.172 | -0.655 | -0.154 | -0.583 | 0.125
13 | O=C(CCl)NC1CCS(=O)(=O)c2ccccc21 (centres undefined) | -0.00358 | -0.174 | -0.342 | -1.2 (active) | -0.644 | -0.564 | 0.0479
14 | O=C(CCl)Nc1nc(-c2cccs2)cs1 | -0.168 | 0.104 | -0.239 | -0.68 | -0.138 | -2.34 (active) | 0.237
15 | Cc1ccc(C)c(Oc2ccc(CNC(=O)CCl)cn2)c1.Cl | -0.379 | -0.367 | -0.187 | -0.677 | -0.375 | -0.886 | -0.149
16 | O=C(CCl)N1CCCCC12CCOCC2 | -0.561 | -0.343 | -0.414 | -0.444 | -0.444 | -0.517 | -0.518
17 | Cl.O=C(CCl)NC1(c2ncccn2)CCC1 | -0.0196 | 0.0134 | -0.0112 | 0.0256 | -0.0207 | -0.201 | 0.161
